Data as given in PMC5540273 (PLoS ONE, 2017).

tested on: RIPK2
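Note: kd values determined as follow-up on hits from a single-replicate KINOMEscan panel screen.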

Row | SMILES | Kd [µM]
1 | CC(C)c1ccc(O)cc1Nc1ccnc2ccc(C(F)(F)F)cc12 [GW482059] | > 10
2 | Cn1cncc1-c1cc2c(Nc3ccc(OCc4ccccc4)cc3)ncnc2cn1 [GW281179] | 0.065
3 | CS(=O)(=O)CCNCc1nc(-c2ccc3ncnc(Nc4ccc5c(cnn5Cc5ccccc5)c4)c3c2)cs1.Cl.Cl [GW569716] | 0.067
4 | O=C(Nc1n[nH]c2nc(-c3cccs3)c(Br)cc12)C1CC1 [SB-735297] | > 10

tested on: ROCK1

Row | SMILES | Kd [µM]
5 | CC(C)c1ccc(O)cc1Nc1ccnc2ccc(C(F)(F)F)cc12 [GW482059] | > 10
6 | c1ccc(-c2ccnc3[nH]ccc23)cc1 [SB-693578] | 0.15
7 | Cn1cncc1-c1cc2c(Nc3ccc(OCc4ccccc4)cc3)ncnc2cn1 [GW281179] | 0.59

tested on: T1, RSK4(Kin.Dom.2-C-terminal)
T1 construct: gene RPS6KA6

Row | SMILES | Kd [µM]
8 | Fc1ccc(-c2nc[nH]c2-c2ccncc2)cc1 [SB-217360] | 0.31
9 | Fc1ccc(-c2nc3n(c2-c2ccncc2)CCS3)cc1 [GI98581] | 0.26
10 | Cc1cccc2c(-c3ccncn3)c(-c3ccc(F)cc3)nn12 [GW515532] | 6.8
